Source: PubChem BioAssay (Tox21)
Inconclusive results are not listed. Where a call stands in place of a potency, no number is given. Active and inactive are the calls of the source. Calls follow the shape of the full dose curve.

Assay: qHTS assay for small molecules that induce genotoxicity in human embryonic kidney cells expressing luciferase-tagged ATAD5 - cell viability (AID 651634); also: nearly all actives have a fitted effect of over 25% in size
Details: HEK293T ATAD5-luc cells viability, CellTiter-Fluor, 15.5 h; series mostly up to 83.3 µM
Description: National Center for Advancing Translational Sciences [NCATS]
NIH Chemical Genomics Center [NCGC]
U.S. Environmental Protection Agency [EPA]
National Institutes of Environmental Health Sciences [NIEHS]
National Toxicology Program [NTP]
U.S. Food and Drug Administration [FDA]
Enhanced Level of Genome Instability Gene 1 (ELG1; human ATAD5) protein levels increase in response to various types of DNA damage. Using a luciferase reporter-gene tagged with ElG1, a cell-based assay [developed by Kyungjae Myung, NHGRI, NIH] was used to measure the induction of ATAD5 in human embryonic kidney cells (HEK293T). So, increase in luciferase activity can be used to identify the compounds that cause genetic stress. In addition to genotoxicity, these cells were also used to test for cytotoxicity by measuring the protease activity within live cells.
Tox21 Assay Protocol Summary:
For cytotoxicity screening, 2,000 cells in 5 uL/well were dispensed into white, solid-bottom 1536-well plates using a Multidrop Combi (Thermo Scientific) dispenser. Following transfer of 23 nL compound or DMSO vehicle by a pin tool, the plates were incubated 15.5 hr at 37C and 5% CO2. 1 ul CellTiter-Fluor reagent (Promega, Madison, WI) was then added to each plate and following 30 min incubation at 37C, fluorescence intensity was quantified on a ViewLux CCD-based plate reader.

Compound	Potency	activity, negative = cytotoxicity
FC(F)(F)C(F)(F)C(F)(F)C(F)(F)CCI	inactive	
O=C(CCS)OCC(COC(=O)CCS)(COC(=O)CCS)COC(=O)CCS	inactive	
CC(C)OC(=O)c1ccccc1C(=O)OC(C)C	inactive	
Nc1c(Cl)cc(Cl)cc1[N+](=O)[O-]	inactive	
c1ccc2sc(SSc3nc4ccccc4s3)nc2c1	inactive	
CC(C)COC(=O)c1ccc(O)cc1	inactive	
CC(=O)OCCC1CCCCC1	inactive	
CC(C)c1ccc(C(=O)N=C(N)N)cc1S(C)(=O)=O	inactive	
O=c1[nH][nH]c(=O)c2cc([N+](=O)[O-])ccc12	inactive	
Cc1ccc(S(=O)(=O)NC(=O)NC2CCCCC2)cc1	inactive	
CCN(CC)CCOc1ccccc1C(=O)CCc1ccccc1	inactive	
CC(O)Cn1cnc2c1c(=O)n(C)c(=O)n2C (stereo not given)	inactive	
COc1ccc(-c2cc(C(F)F)nn2-c2ccc(S(N)(=O)=O)cc2)cc1F	inactive	
O[C@@H](CNC[C@H](O)[C@H]1CCc2cc(F)ccc2O1)[C@@H]1CCc2cc(F)ccc2O1	inactive	
O=C1[C@@H]2[C@H]3CC[C@H](C3)[C@@H]2C(=O)N1CCCCN1CCN(c2ncccn2)CC1	inactive	
CCCCOC(=O)CCCCC(=O)OCCCC	inactive	
O=C(O)CO	inactive	
NC(=O)CCCCC(N)=O	inactive	
CC(C)(O)c1coc(S(=O)(=O)NC(=O)Nc2c3c(cc4c2CCC4)CCC3)c1	inactive	
CCC(C)(C)C(=O)O	inactive	

Compound	Potency	activity, negative = cytotoxicity
O=C(O)c1cccc(Oc2ccccc2)c1	inactive	
CC1C(C)(C)C2=C(C(=O)CCC2)C1(C)C (stereo not given)	inactive	
O=S(=O)(Cl)c1c(Cl)cccc1Cl	inactive	
c1ccc(CCCc2ccncc2)cc1	inactive	
COC1CCC=CO1 (stereo not given)	inactive	
Cc1ccc(Nc2c(F)cccc2Cl)c(CC(=O)O)c1	inactive	
CCN(CC)CCNC(=O)c1cc(Cl)c(N)cc1OC	inactive	
COc1cc(NC(C)CCCN)c2ncccc2c1 (stereo not given)	inactive	
O=C(O)CCC(=O)c1ccc(-c2ccccc2)cc1	inactive	
CC(=O)c1ccc[nH]1	inactive	
CC(C(=O)O)c1ccc(C(=O)c2cccs2)cc1 (stereo not given)	inactive	
CC(C)COC(=O)COc1cc(Cl)c(Cl)cc1Cl	inactive	
COc1ccc(C(=O)NCc2ccc(OCCN(C)C)cc2)cc1OC	inactive	
CC1CCCO1 (stereo not given)	inactive	
CC1=CC[C@@H]2C[C@H]1C2(C)C		-7.96% [at 17.9 µM] (inactive)
CCC(=O)OCc1ccc(OC)cc1	inactive	
Cc1ccc2c(c1)CCCN2	inactive	
CCCCCCC(CO)CCCC (stereo not given)	inactive	
CCC1CCC(CCC(=O)O)C1 (stereo not given)	inactive	
C[C@@H]1C[C@H]2[C@@H]3CCC4=CC(=O)C=C[C@]4(C)[C@@]3(F)[C@@H](O)C[C@]2(C)[C@@]1(O)C(=O)COP(=O)(O)O	inactive	
